Columns and labels:
Type in all cases: functional
[1] = target: Solute carrier family 2, facilitated glucose transporter member 1 (Homo sapiens) (UniProt P11166); experiment: ST_JUDE_LEISH: Cytotoxicity at 2uM final concentration against transgenic Leishmania Mexicana promastigotes LmGLUT1 that are glucose transport deficient and complemented with the human glucose transporter GLUT1. Activity is measured by DNA content using SYBR green in vitro
[2] = target: Hexose transporter 1 (Plasmodium falciparum) (UniProt O97467); experiment: ST_JUDE_LEISH: Cytotoxicity at 2uM final concentration against transgenic Leishmania Mexicana promastigotes LmPfHT that are glucose transport deficient and complemented with the Plasmodium falciparum hexose transporter. Activity is measured by DNA content using SYBR green in vitro
[3] = target: Glucose transporter (Leishmania mexicana) (UniProt O61059); experiment: ST_JUDE_LEISH: Cytotoxicity at 2uM final concentration against transgenic Leishmania Mexicana promastigotes LmGT2 that are glucose transport deficient and complemented with the L. Mexicana glucose transporter 2. Activity is measured by DNA content using SYBR green in vitro

Chain of Solute carrier family 2, facilitated glucose transporter member 1 (Homo sapiens) (P11166 whole entry): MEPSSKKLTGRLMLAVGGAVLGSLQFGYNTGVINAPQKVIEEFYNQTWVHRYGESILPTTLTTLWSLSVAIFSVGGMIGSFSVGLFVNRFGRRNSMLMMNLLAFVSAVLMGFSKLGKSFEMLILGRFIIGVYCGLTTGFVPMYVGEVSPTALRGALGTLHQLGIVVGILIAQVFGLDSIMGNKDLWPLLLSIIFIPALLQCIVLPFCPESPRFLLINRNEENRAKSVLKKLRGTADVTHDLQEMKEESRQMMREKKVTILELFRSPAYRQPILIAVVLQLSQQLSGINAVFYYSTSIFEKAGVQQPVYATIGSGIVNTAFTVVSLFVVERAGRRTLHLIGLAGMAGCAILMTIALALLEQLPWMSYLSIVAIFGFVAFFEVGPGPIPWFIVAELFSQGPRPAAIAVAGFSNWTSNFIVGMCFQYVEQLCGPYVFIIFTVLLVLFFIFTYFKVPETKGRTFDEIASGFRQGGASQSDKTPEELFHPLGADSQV

| Structure (SMILES) | inhibition [1] | inhibition [2] | inhibition [3] |
| --- | --- | --- | --- |
| N#Cc1ccc2[nH]c(-c3ccccc3)nc2c1 | 7.3% | 6.06% | 5.78% |
| Cc1cccc2nc(-c3cccc(-c4ccc(NC(=O)Nc5ccc(Cl)cc5)cc4)c3)[nH]c12 | 4.43% | 5.13% | -3.06% |
| Cc1cc2nc(-c3ccc(/C=C/C(=O)NCCc4ccccc4)cc3)[nH]c2cc1C | 1.09% | 0.54% | 0.56% |
| O=C(Nc1cccc(-c2cccc(-c3nc4cc(F)ccc4[nH]3)c2)c1)Nc1ccc(F)c(F)c1F | 7.82% | 7.26% | 7.83% |
| CN(C)CCN1CCN(Cc2cccc(-c3csc(-c4nc5ccccc5[nH]4)c3)c2)CC1 | 0.51% | 2.44% | 2.16% |
| c1cc(-c2ccc(CNC3CC3)cc2)cc(-c2nc3ccccc3[nH]2)c1 | 4.18% | 1.98% | 0.68% |
| COc1ccc(CNC(=O)NC2CCN(c3ccnc(Nc4cc(OC)c(OC)c(OC)c4)n3)C2)cc1 (stereo not given) | 1.55% | 5.45% | -1.15% |
| CC(=O)Nc1nc(C(=O)Nc2ccc(-c3cccc(-c4nc5cccc(C)c5[nH]4)c3)cc2)cs1 | 8.57% | 9.26% | 5.38% |
| N#CC1(c2ccccc2)CCN(c2nc(NCCCN3CCCC3=O)nc(N3CCCC4CCCCC43)n2)CC1 (stereo not given) | 2.11% | 2.3% | -0.55% |
| Cc1cc(NC2CCN(CC3CCCCC3)CC2)nc(Nc2ccccc2Cl)n1 | 2.86% | 6.27% | 0.85% |
| Nc1nc(Cc2ccc(Cl)cc2)nc(Cc2ccc(Cl)cc2)n1 | -3.43% | -1.17% | 5.85% |
| CCCc1cc(OC)c(CC2c3cccc(O)c3CCN2C)cc1OC (stereo not given) | 0.68% | 0.4% | -0.12% |
| CCCNCc1ccc(-c2ccc(CN(CCOC)C(=O)CCC(=O)c3ccc(OC)c(F)c3)cc2)nc1 | 0.12% | 3.36% | 1.5% |
| COc1ccc(CNCc2ccccc2)cc1-c1ccc(S(=O)(=O)NCCN2CCCC2)c(C)c1 | 3.15% | -0.54% | 2.34% |
| COc1ccc(N2C(N)=NC(N)=NC2(C)C)cc1 | 1.65% | 3.07% | 2.77% |
